Hits are enriched below; roughly 2.4% of the tested compounds scored in any of these assays.
Cruzain noTriton – inhibitors of Trypanosoma cruzi cruzain without detergent; P25779; purified cruzain, Z-FR-AMC fluorescence, no detergent; Potency, µM, hits mostly inhibitors; 200,000 compounds, 2.3% hits; AID 1476; note: nearly all actives have a fitted effect of over 40% in size
Target sequence (P25779 123-467 limits assumed): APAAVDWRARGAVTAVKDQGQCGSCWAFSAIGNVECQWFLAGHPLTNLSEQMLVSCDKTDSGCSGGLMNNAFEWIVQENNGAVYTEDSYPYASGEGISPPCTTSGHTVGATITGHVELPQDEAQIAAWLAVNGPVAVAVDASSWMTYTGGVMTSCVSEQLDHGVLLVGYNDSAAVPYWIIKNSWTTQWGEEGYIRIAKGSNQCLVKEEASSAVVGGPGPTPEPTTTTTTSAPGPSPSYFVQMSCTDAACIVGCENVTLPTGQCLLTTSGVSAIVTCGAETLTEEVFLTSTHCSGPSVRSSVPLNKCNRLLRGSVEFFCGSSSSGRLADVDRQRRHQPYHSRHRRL
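Purified cruzain at 1.5 nM, pre-incubated 15 min with compound at room temperature in 100 mM sodium acetate pH 5.5, 5 mM DTT, 0.00005% Triton X-100. Reaction started with 2 uM Z-FR-AMC; AMC fluorescence increase over 60 s gives rate.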
Cruzain inh Det – blocks cruzain activity in presence of Triton detergent; purified cruzain, Z-FR-AMC fluorescence, 0.01% Triton; AID 1478; P25779; 200,000 compounds, 0.43% hits; Potency, µM, most hits filed as inhibitors; note: nearly all actives have a fitted effect of over 40% in size
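Cruzain (1.5 nM) preincubated 15 min at RT with compound in 100 mM sodium acetate pH 5.5, 5 mM DTT, 0.01% Triton X-100. Reaction started with 2 uM Z-FR-AMC; AMC fluorescence (ex 360/em 450 nm) change over 60 s gave rate.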
Of the large screens only hits and unclear results are named; the others gave an inactive call. Calls come from the whole dose curve; as a rule, active = well fitted curve in the direction sought with a large enough effect; inconclusive = small, poorly fitted or top-dose-only effect, or another doubt; inactive = no such curve, though single readings can be large; an effect the other way counts as inactive or inconclusive.

Cc1oc2c(cc(NS(=O)(=O)c3ccc(Br)cc3)c3ccccc32)c1C(=O)OCc1ccccc1	none
NC(=O)c1nc(-c2ccc(F)c(F)c2)nc2c1[nH]c(=O)n2-c1cccc(Cl)c1	none
Cc1cc(N2CCOCC2)nc2ccc(Cc3ccc4nc(N5CCOCC5)cc(C)c4c3)cc12	none
O=C(Oc1ccc(/C=N/NC(=O)c2ccccc2O)cc1)c1ccccc1	none
Cc1ccc(C)c2sc(NC(=O)c3ccc(N4C(=O)CCC4=O)cc3)nc12	Cruzain noTriton 20µM
CCCCCc1c2c(cc(O)c1C(=O)O)OC(=O)c1c(cc(OC)cc1C(=O)CCCC)O2	none
CCOC(=O)c1c(NC(=O)CSc2nc3cc(Cl)ccc3s2)sc(C(C)=O)c1C	Cruzain noTriton 16µM
Cc1nc(C)c(CCNC(=O)c2ccccc2)s1	Cruzain noTriton inconclusive, Cruzain inh Det 28µM
O=C(/C=C/c1ccc(O)c(O)c1)OC1C[C@](O)(C(=O)O)C[C@@H](O)[C@H]1O (stereo partly drawn)	none
COc1ccc(Nc2oc(COc3ccccc3F)nc2C#N)cc1	Cruzain noTriton 25.1µM
CCOC(=O)C1(N(CC)CC)Sc2cc(C)ccc2NC1=O (stereo not drawn)	none
Cc1ccc(C(=O)N/C(=C/c2cccc([N+](=O)[O-])c2)C(=O)NC(C)C)cc1	none
CCc1cccc(NC(=O)c2ccc(CN3C(=O)C(C)=C(c4ccc(OC)cc4)S3(=O)=O)cc2)c1	Cruzain noTriton 25µM
CCn1c(-c2cc(-c3cccc(OC)c3)nc3ccccc23)n[nH]c1=S	none
O=C(Nc1nc(-c2cc(Cl)sc2Cl)cs1)c1ccc(Br)s1	Cruzain noTriton 7.94µM
COc1ccc(NC(=O)c2c(-c3ccc(C)cc3)nnc3ccccc23)c(OC)c1	none
Cc1ccc(NC(=O)c2nc(S(C)(=O)=O)ncc2N(Cc2ccco2)Cc2ccccc2F)c(C)c1	none
CCOC(=O)c1c(/N=C/c2c(O)n(-c3ccccc3F)c(=S)[nH]c2=O)sc2c1CCCC2	Cruzain noTriton 16µM
COc1ccccc1NC(=O)c1c(NC(=O)c2ccco2)sc2c1CCC(C(C)(C)C)C2 (stereo not drawn)	none
CN1C(=O)C2(c3ccccc31)N(c1ccc(F)c(Cl)c1)C(=O)CS2(=O)=O (stereo not drawn)	Cruzain noTriton inconclusive
COc1ccc(Oc2coc3cc(OC(=O)c4cccs4)ccc3c2=O)cc1	none
Clc1nc(Nc2ccccc2)nc(Nc2ccccc2)n1	none
O=C(NCCc1ccccc1)/C(=C\c1ccc([N+](=O)[O-])cc1)NC(=O)c1ccc(Br)cc1	Cruzain noTriton 6.31µM
O=S(=O)(c1ccc(Cl)cc1)N1CCN(c2nc(-c3cccs3)nc3ccccc23)CC1	Cruzain noTriton 10µM
Cc1sc2c(c1C)CN(C(C)(C)C)CN2C(=O)c1ccccc1	Cruzain noTriton 25.1µM
O=C(Oc1ccc(OC(=O)c2ccco2)c(S(=O)(=O)c2ccc(Br)cc2)c1)c1ccco1	Cruzain noTriton 25µM
CCOc1ccc2nc(N3CCCCCC3)sc2c1	none
O=S(=O)(Nc1ccc(Cl)cc1)c1cccc(S(=O)(=O)c2ccc(Cl)c(Cl)c2)c1	Cruzain noTriton inconclusive
O=C(CSc1nc2ccccc2s1)N1CCCCC1	none
O=S(=O)(c1ccccc1)N1CCN(c2nc(-c3cccs3)nc3ccccc23)CC1	Cruzain noTriton 16µM
COc1ccc(C(Cl)=C(c2ccc(OC)cc2)c2ccc(OC)cc2)cc1	Cruzain noTriton 20µM
COc1ccc(OC)c(C2=NNC(=NCc3ccc4c(c3)OCO4)SC2)c1	Cruzain noTriton 13µM
Cc1nn(-c2nc3ccccc3s2)c(N)c1Sc1ccc(F)cc1	Cruzain noTriton 13µM
COc1ccccc1NS(=O)(=O)c1cccc(C(=O)N/N=C/c2ccc(N3CCOCC3)cc2)c1	Cruzain noTriton inconclusive
O=S(=O)(c1ccccc1C(F)(F)F)N1CCN(S(=O)(=O)c2ccccc2C(F)(F)F)CC1	Cruzain noTriton 20µM
COc1ccc(N2C(=O)CSC23C(=O)N(CC(=O)NCc2ccccc2)c2ccccc23)cc1 (stereo not drawn)	none
CCc1nc2cccnc2n1-c1ccc(CC(=O)Nc2ccc(C)cc2)cc1	none
COc1ccc(CNC(=O)Cn2c(=O)c3cccn3c3cccnc32)cc1	none
CCn1c(=N)c(C(=O)NC2CCCC2)cc2c(=O)n3ccccc3nc21	none
CNC(=O)c1c(NC(=O)c2ccc(S(=O)(=O)N3CCCC(C)C3)cc2)sc2c1CCC2 (stereo not drawn)	none
O=C(Cn1c(=O)c2cccn2c2ccccc21)NCCc1ccccc1	Cruzain noTriton 15.8µM
O=C(Nc1nnc(S(=O)(=O)N2CCc3ccccc32)s1)c1ccccc1Cl	none
CN1c2cccc3cccc(c23)N(C)C1c1cccs1	none
Cc1cc(C)nc(NC(=NCCc2c[nH]c3ccccc23)NC(=O)Nc2ccccc2)n1	Cruzain noTriton inconclusive
CS(=O)(=O)Nc1cccc(-c2nccc(-n3ccnc3)n2)c1	none
Cn1c(=O)c(-c2cc(F)cc(F)c2)nc2cnc(N3CCNCC3)nc21	none
Cc1ccccc1-c1nc(-c2ccc(NC(=O)c3cccs3)cc2)no1	Cruzain noTriton inconclusive

Source: PubChem BioAssay (National Center for Advancing Translational Sciences (NCATS))
